Compound activity from PubChem.
Rows were chosen to be rich in hits. Some 3.3% of all compounds tested hit in one or more screens of this group.
Efflux pump inh = antifungal efflux pump inhibition, Nile Red retention; 330,000 tested, 0.44% active; inhibition, % at 10 µM; S. cerevisiae Candida pump triplex;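 active means plate passing quality check with inhibition over a set limit, or well fluorescence over plate mean plus 4 SD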;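 further: Nile Red retained in pooled yeast measured as flow cytometry median fluorescence; 0% = buffer negative control and 100% = Enniatin B positive control; higher means more Nile Red kept so more efflux inhibition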
Cl transport mod = modulates chloride dependent transport by human KCC2; 190,000 tested, 2.2% active; B-score of Tl+ flux slope (higher = more flux/activation; lower = inhibition) at 10 µM; KCC2 cells, thallium flux FluoZin-2 fluorescence; Q9H2X9;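 active means thallium flux slope and its plate-corrected score both differing from the plate sample mean at a set confidence after two filtering rounds, in either direction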;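 further: slope of fluorescence scaled to starting intensity during 10 to 20 s after thallium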
Target sequence (Q9H2X9 whole entry, looked up): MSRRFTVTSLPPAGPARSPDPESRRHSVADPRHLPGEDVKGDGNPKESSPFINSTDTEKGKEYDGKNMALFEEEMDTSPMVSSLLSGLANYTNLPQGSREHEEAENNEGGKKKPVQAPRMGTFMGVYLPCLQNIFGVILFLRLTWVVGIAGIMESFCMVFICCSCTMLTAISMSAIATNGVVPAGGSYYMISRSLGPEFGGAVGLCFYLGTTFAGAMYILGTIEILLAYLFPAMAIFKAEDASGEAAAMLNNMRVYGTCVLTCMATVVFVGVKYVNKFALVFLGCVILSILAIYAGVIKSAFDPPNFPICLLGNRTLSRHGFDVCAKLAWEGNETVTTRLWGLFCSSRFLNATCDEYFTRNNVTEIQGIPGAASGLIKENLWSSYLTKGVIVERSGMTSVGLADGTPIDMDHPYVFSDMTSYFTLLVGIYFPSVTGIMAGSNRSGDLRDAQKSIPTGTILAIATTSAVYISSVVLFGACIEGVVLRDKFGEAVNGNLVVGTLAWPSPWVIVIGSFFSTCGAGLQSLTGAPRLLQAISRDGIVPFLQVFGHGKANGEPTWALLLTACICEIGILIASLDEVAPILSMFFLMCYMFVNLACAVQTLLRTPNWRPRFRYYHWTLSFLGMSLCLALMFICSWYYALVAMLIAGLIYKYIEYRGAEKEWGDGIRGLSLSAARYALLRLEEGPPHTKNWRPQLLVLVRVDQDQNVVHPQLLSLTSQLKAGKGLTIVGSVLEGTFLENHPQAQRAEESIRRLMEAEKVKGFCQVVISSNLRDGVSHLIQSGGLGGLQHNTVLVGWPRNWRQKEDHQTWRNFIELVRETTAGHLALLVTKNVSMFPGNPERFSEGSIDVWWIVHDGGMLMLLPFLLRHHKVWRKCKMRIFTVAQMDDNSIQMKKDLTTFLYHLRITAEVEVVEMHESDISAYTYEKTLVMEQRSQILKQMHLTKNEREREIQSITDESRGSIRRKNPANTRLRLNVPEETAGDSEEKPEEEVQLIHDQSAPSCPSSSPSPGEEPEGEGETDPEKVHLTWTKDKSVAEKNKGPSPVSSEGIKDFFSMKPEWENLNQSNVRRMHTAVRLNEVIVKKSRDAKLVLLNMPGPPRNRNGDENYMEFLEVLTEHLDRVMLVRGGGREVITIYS
Cardio protect = protects H9c2 cardiomyocytes from peroxide injury; H2O2 injury protection, ATPLite, 2 h; protection from H2O2 cell death, % at 20 µM; 360,000 tested, 0.63% active; AID 588492;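 active means compounds giving at least 50% protection of heart cells from peroxide-induced death in the single-dose screen, raw or plate-pattern-corrected value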;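 further: 0% = DMSO wells with peroxide and 100% = DMSO wells without peroxide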
PHOSPHO1 inh = PHOSPHO1 (human) inhibition; inhibition, % at 13.3 µM; Q8TCT1; recombinant PHOSPHO1, absorbance phosphatase assay; AID 1565; 290,000 tested, 1.1% active; in the data active means inhibition above about 60%
Calb FLC = C. albicans growth modulation with fluconazole. growth inhibition, % (test concentration not listed). AID 1979. C. albicans CaCi-2 (fluconazole-resistant clinical isolate) + fluconazole, Alamar Blue growth, 48 h. 300,000 tested, 0.57% active;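 active means growth inhibition above about 58% in most replicates, limit read from the data, passing the limit was not always enough; inconclusive means exactly half the replicates above a set limit; inactive means most replicates below a set limit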;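 further: all wells also contain fluconazole at 8 µg/ml as a sub-toxic cotreatment; 0% = median of DMSO wells and 100% = median of geldanamycin control wells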
KCC2 sec1 = confirmation of human KCC2 transport modulators; shares compounds with Cl transport mod; HEK293-KCC2, thallium flux, FluoZin2 fluorescence; stronger effect = higher value; normalised thallium flux (F/F0 slope) at 10 µM; 3,700 tested, 15% active; AID 1713;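 active means thallium flux slope above the same plate's solvent-only control mean plus 3 SD; inconclusive means the two replicate wells disagree; inactive means no significant difference from solvent-only control wells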
KCC2 bumet counter = bumetanide-insensitive thallium flux in KCC2 cells with ouabain, counter-screen; shares compounds with Cl transport mod; HEK293-KCC2 + bumetanide/ouabain, thallium flux FluoZin2; stronger effect = higher value; normalized thallium flux at 10 µM; 3,700 tested, 49% active; AID 1714;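 active means thallium entry rate above the same plate's blocked-transporter control wells by more than 3 SD; inconclusive means the two repeat wells disagree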;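 further: raw slope of fluorescence over initial fluorescence between 10 and 20 s after thallium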
KCC2 sec2 = confirmation of human KCC2 transport modulators. shares compounds with Cl transport mod. HEK293-KCC2, thallium flux FluoZin2 fluorescence; actives lie on both sides; F/F0 rise rate, 10–20 s post-thallium. normalized thallium flux at 10 µM. 3,700 tested, 23% active. AID 1715;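 active means thallium flux slope more than 3 SD above or below the plate's solvent-only control mean, mostly below; inconclusive means the two repeat wells disagreed; inactive means no significant shift from solvent-only controls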;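 further: raw slope with 0.1% DMSO as baseline and bumetanide as block control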
HEK293 Tl flux = counter-screen for KCC2 modulators: effect in parental HEK293 cells | shares compounds with Cl transport mod | thallium flux FluoZin2, ouabain; baseline-ratio fluorescence slope, 10–20 s after thallium | thallium flux rate (normalised fluorescence) at 10 µM | 3,700 tested, 46% active | AID 1716;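 active means thallium flux rate significantly above the same plate's solvent-only control wells, beyond their mean plus 3 SD; inconclusive means the two replicate wells gave conflicting results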
KCC2 ouabain = confirmation of human KCC2 modulators with ouabain; 3,700 tested, 48% active; HEK293-KCC2, thallium flux FluoZin2 fluorescence; bidirectional: low = inhibitor, high = activator; raw Tl+ flux slope (below DMSO = inhibition, above = activation) at 10 µM; AID 1717; shares compounds with Cl transport mod;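 active means thallium flux slope beyond 3 SD from same-plate DMSO control mean in most replicates, usually higher, sometimes lower; inconclusive means repeat tests gave conflicting results; inactive means no significant difference from controls in most replicates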;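 further: slope of initial-normalized fluorescence between seconds 10 and 20 after thallium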
HEK293 Tl flux2 = parental HEK flux effect, counter-screen 2. shares compounds with Cl transport mod. HEK293 parental, thallium flux FluoZin-2 fluorescence slope. thallium flux slope at 10 µM. 3,700 tested, 33% active. AID 1718;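 active means thallium flux slope above the same plate's solvent-control mean plus 3 SD in both duplicate wells; inconclusive means duplicate wells that disagreed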;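 further: run without ouabain in cells lacking the KCC2 cotransporter; slope of fluorescence scaled to its starting value between 10 and 20 s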
Active calls of the source: *; ? = inconclusive; / = no result given.

SMILES | Efflux pump inh | Cl transport mod | Cardio protect | PHOSPHO1 inh | Calb FLC | KCC2 sec1 | KCC2 bumet counter | KCC2 sec2 | HEK293 Tl flux | KCC2 ouabain | HEK293 Tl flux2
COc1ccccc1-c1ccc(=O)n(CC(=O)NCc2ccc3c(c2)OCO3)n1 | 0 | -3.7* | 14 | -8 | 9 | 0.0077 | 0.0092* | 0.032 | ? | 0.016* | 0.011
COc1ccc(S(=O)(=O)Nc2cc(SCC(=O)O)c(O)c3ccccc23)cc1 | 0 | / | -17 | -47 | 60 | / | / | / | / | / | /
O=C(Nc1nnc(-c2ccccc2SCc2ccccc2F)s1)Nc1ccccc1F | 1 | 0.68 | -1 | 7 | -5 | / | / | / | / | / | /
Cc1ccc(-c2nnc(SCC(N)=O)nc2-c2ccc(C)cc2)cc1 | 0 | / | -1 | 23 | 8 | / | / | / | / | / | /
CC(/C=N/n1c(COc2ccccc2)n[nH]c1=S)=C\c1ccco1 | 0 | 121* | -6 | -1 | -10 | 0.015* | 0.17* | 0.034 | 0.055* | 0.046* | 0.014*
CC(=O)c1cccc(NC(=O)Nc2ccc(C(=O)N3CCOCC3)cc2)c1 | 0 | -3.1* | -4 | -45 | -7 | 0.0089 | 0.0066 | 0.034 | 0.0077 | 0.021 | 0.011
Cc1cccc(NC(=O)CNC(=O)c2cc(S(=O)(=O)N(C)C)ccc2N2CCCC2)c1C | / | / | 12 | / | / | / | / | / | / | / | /
CC(C)CSC1=NSC2=NC(=O)/C(=C\c3cccs3)C(=N)N12 | 0 | 42* | -15 | -5 | 55 | 0.0097* | 0.089* | 0.066* | 0.067* | 0.075* | 0.045*
Cn1c(SCc2ccccc2Cl)nc2ccccc21 | 0 | -4.3* | -14 | 6 | -4 | ? | ? | 0.024* | 0.0072 | 0.014* | 0.01
COc1ccc(/C=N/NC(=S)SC)cc1OC | 1 | 38* | 5 | -5 | -2 | ? | 0.076* | 0.063* | 0.053* | 0.073* | 0.055*
S=c1[nH]nc(CCc2ccccc2)n1Cc1ccccc1 | 0 | / | -9 | 14 | -4 | / | / | / | / | / | /
CC(C)N1CC(C(=O)Nc2ccc(Cl)cc2Cl)CC1=O (centres undefined) | / | / | 11 | / | / | / | / | / | / | / | /
N#Cc1ccc(NCC(=O)Nc2ccc(S(=O)(=O)N3CCCCC3)cc2)cc1 | 0 | / | -7 | / | / | / | / | / | / | / | /
CCOC(=O)CCc1c(C)c2ccc(OCC)c(C)c2oc1=O | 0 | -1.4 | / | 3 | 16 | / | / | / | / | / | /
O=c1c2ccccc2[nH]c(=S)n1CCc1ccccc1 | 0 | 29* | 6 | 6 | -11 | 0.027* | 0.072* | 0.038 | 0.11* | 0.061* | 0.055*
CCC1=C(OC(=O)N(CC)CC)N2C(=O)OC(=NCCOC)[C@]2(Cc2ccccc2)[C@H]2C1=CC[C@H]1C(=O)N(CC)C(=O)[C@H]12 | 0 | -0.038 | -6 | 31 | 14 | / | / | / | / | / | /
COc1ccc(CC(=O)Nc2ccc(S(=O)(=O)Nc3nc(C)cc(C)n3)cc2)cc1 | 0 | -5.9* | 2 | 3 | 2 | 0.009 | 0.009* | 0.033 | 0.0077 | 0.022 | 0.011
Cc1cccc(NC(=O)c2cccc(NC(=O)c3ccco3)c2)c1 | / | / | 5 | / | / | / | / | / | / | / | /
O=C(CSc1nnc(-c2ccco2)o1)c1ccc(O)cc1O | 0 | -0.00022 | 4 | 24 | -9 | / | / | / | / | / | /
CC(=O)c1cccc(NC(=S)NC(=O)c2ccc(Br)cc2)c1 | 0 | 1.5 | -9 | 0 | 3 | / | / | / | / | / | /
C=CCN(c1cccc(C(F)(F)F)c1)S(=O)(=O)c1cccc(C(=O)OCC(=O)NCCC)c1 | 0 | -4.2* | 2 | -2 | 3 | ? | 0.004 | 0.024* | 0.0059* | 0.014* | ?
